PubChem BioAssay (NCATS)
Unmarked numbers belong to inactive results. The call rests on the fitted dose curve; in most records, active means well fitted curve in the direction sought with a large enough effect (not every such curve was filed as active); inconclusive means small, poorly fitted or top-dose-only effect, or effect the other way, or another doubt; inactive means no such curve, though single readings can be large or run the other way.

biological target: Pyruvate kinase PKM (Homo sapiens) (UniProt P14618); test: qHTS Assay for Activators of Human Muscle Pyruvate Kinase (AID 954); details: purified human muscle pyruvate kinase, luciferase-coupled luminescence, 1 h; series mostly up to 57.5 µM; activity change, negative = inhibition: at the top concentration;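 further: 0% = uninhibited enzyme and -100% = no enzyme or full thiadiazolimine inhibition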
How it was run: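 Luminescence from a luciferase ATP-detection/stop reagent reported PKM2 activity. Reactions contained 0.1 nM purified human enzyme, 0.5 mM PEP, 0.1 mM ADP and 7 mM MgCl2 at pH 7.2, run 1 h at RT.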

Chain of Pyruvate kinase PKM (Homo sapiens) (P14618 whole entry, looked up): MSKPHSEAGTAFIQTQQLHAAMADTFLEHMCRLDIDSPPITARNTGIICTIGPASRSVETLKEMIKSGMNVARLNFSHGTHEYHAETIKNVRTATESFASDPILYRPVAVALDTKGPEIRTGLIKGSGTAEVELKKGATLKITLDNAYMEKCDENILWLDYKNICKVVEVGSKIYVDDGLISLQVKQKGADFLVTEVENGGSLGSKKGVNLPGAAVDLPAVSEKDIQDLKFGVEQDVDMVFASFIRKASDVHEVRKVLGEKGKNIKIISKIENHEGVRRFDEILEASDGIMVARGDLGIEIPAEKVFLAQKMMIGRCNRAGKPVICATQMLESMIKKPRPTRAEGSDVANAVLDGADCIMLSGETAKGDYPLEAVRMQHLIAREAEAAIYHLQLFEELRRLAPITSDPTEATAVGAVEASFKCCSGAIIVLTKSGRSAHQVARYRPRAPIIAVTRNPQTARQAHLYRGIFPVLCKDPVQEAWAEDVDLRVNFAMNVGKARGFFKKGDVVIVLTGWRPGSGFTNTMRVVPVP

Structure (SMILES)	activity change, negative = inhibition
CS(=O)(=O)Nc1ccc([N+](=O)[O-])cc1Oc1ccccc1	-23.8%
CN(C)CCOC(c1ccccc1)c1ccccc1	-16.8%
NCCCCCC(=O)O	-9.44%
CN(C)c1nc(N(C)C)nc(N(C)C)n1	-10.6%
Cc1ccc(C(=O)Nc2ccc(S(=O)(=O)O)c3cc(S(=O)(=O)O)cc(S(=O)(=O)O)c23)cc1NC(=O)c1cccc(NC(=O)Nc2cccc(C(=O)Nc3cc(C(=O)Nc4ccc(S(=O)(=O)O)c5cc(S(=O)(=O)O)cc(S(=O)(=O)O)c45)ccc3C)c2)c1	-52.2%
CN1CCN(CCCN2c3ccccc3Sc3ccc(Cl)cc32)CC1	-3%
OCCN(CCO)c1nc(N2CCCCC2)c2nc(N(CCO)CCO)nc(N3CCCCC3)c2n1	-7.59%
Fc1ccc([C@@H]2CCNC[C@H]2COc2ccc3c(c2)OCO3)cc1	-20.6%
NC(=O)NO	-10.7%
CN(C)CCC=C1c2ccccc2C=Cc2ccccc21	-19.3%
Cc1cc(C(C)(C)C)c(O)c(C)c1CC1=NCCN1	3.37%
COc1nc(C)nc(Cl)c1NC1=NCCN1	-4.93%
COC(=O)Nc1nc2ccc(C(=O)c3cccs3)cc2[nH]1	-18.5%
CN1CCC(=C2c3ccccc3C=Cc3ccccc32)CC1	-8.21%
CN1CCN(C2=Nc3cc(Cl)ccc3Nc3ccccc32)CC1	-5.88%
COc1ccc(C2CNC(=O)C2)cc1OC1CCCC1 (centres undefined)	-2.85%
NCCc1cnc[nH]1	-3.59%
O=C(CCCN1CCC(O)(c2ccc(Cl)cc2)CC1)c1ccc(F)cc1	-6.75%
O=c1c(O)c(-c2ccc(O)c(O)c2)oc2cc(O)cc(O)c12	-14.9%
